# Measured values from PubChem BioAssay (EPA / NIEHS).
# Several values for one entry are separate records, joined by “and”; a condition that tells them apart may be missing. Equal entries are not always repeated. Where a structure was tested more than once in an assay, its records may differ in their call. Activity calls are given as the source filed them. Rule for the calls: active = hit-call score of the fitted dose curve at least 0.9, where 1 is the maximum; inactive = score below 0.9.
# Read-out: Interleukin-1 alpha (IL1a), IL1A (gene 3552)
# Assay: BSK_KF3CT_IL1a: BioMAP Diversity Plus: KF3CT Assay for Interleukin-1 alpha (IL1a) Biomarker Activity (AID 2283070)
# Details: primary human keratinocytes with fibroblasts; actives raise or lower the signal
# Protocol: BSK_KF3CT is a cell-based, multiplexed-readout assay that uses keratinocytes and foreskin fibroblasts, a human skin primary cell co-culture, with measurements taken at 24 hours after chemical dosing in a 96-well plate.BSK_KF3CT_IL1a is an assay component measured in the BSK_KF3CT assay. It measures IL-1a antibody related to regulation of gene expression using ELISA technology.Data from the assay component BSK_KF3CT_IL1a was analyzed into 1 assay endpoint. This assay endpoint, BSK_KF3CT_IL1a, was analyzed with bidirectional fitting relative to DMSO as the negative control and baseline of activity. Using a type of binding reporter, gain or loss-of-signal activity can be used to understand changes in the signaling as they relate to the gene IL1A. Furthermore, this assay endpoint can be referred to as a primary readout, because this assay has produced multiple assay endpoints where this one serves a signaling function. To generalize the intended target to other relatable targets, this assay endpoint is annotated to the cytokine intended target family, where the subfamily is interleukins.
# The levels of cell surface (or secreted, indicated by the prefix "s") biomarker endpoints were measured by ELISA. Overt cytotoxicity to cells in confluent adherent cultures (all systems other than the BT system) was assessed by measuring total protein levels using sulforhodamine B (SRB) staining in parallel cultures at the time of biomarker measurements, indicated as SRB endpoints. For proliferation assays for adherent cell types, individual cell types are cultured at sub-confluence and relative cell numbers quantified by SRB staining at time points optimized for each system (48 h: 3C and CASM3C systems; 72 h: BT and HDF3CGF systems; 96 h: SAg system). SRB was performed by staining cells with 0.1% SRB after fixation with 10% TCA and reading wells at 560 nm.Viability and proliferation of PBMC (T cells) was quantified by Alamar Blue reduction for the SAg and BT systems. For PBMC viability (referred to as PBMC Cytotoxicity within the assay endpoint names), cells were plated (75,000/well in a 96-well plate) and then chemical samples added for 1 h before addition of activators, SEB and TSST-1 (20 ng/mL final concentration each). Cells were incubated for 90 h. Then, Alamar Blue (20 uL/well) (Invitrogen, Cat DAL1100) was added for 6 h, and the plates were read with a fluorescence microplate reader at 546/580 nm (excitation/emission). For PBMC proliferation, cells were plated and activated as above but incubated for only 16 h prior to addition of Alamar Blue. Plates were read after 6 h.
Compound,outcome,AC50
C=CCN(CC=C)C(=O)C(Cl)Cl,inactive,
C=CC(=O)OCC(CC)CCCC (centres undefined),,6.47 µM (active)
O=[N+]([O-])C=Cc1ccccc1,,5.78 µM (active)
CC(C)COP(=O)(OCC(C)C)OCC(C)C,inactive,
Cc1ccc(OP(=O)(Oc2ccc(C)cc2)Oc2ccc(C)cc2)cc1 (tested in a mixture with another compound),inactive,
CCCCCCCCCCCC#N,inactive,
O=c1[nH]c(Cl)c(Cl)cc1Cl,inactive,
O=C1C=CC(=O)C=C1,,30.3 µM (active) and 26.4 µM (active)
N#CCCCCC#N,inactive,
COCC(=O)N(c1c(C)cccc1C)N1CCOC1=O,inactive,
CCc1cc(C)cc(CC)c1-c1c(OC(=O)C(C)(C)C)n2n(c1=O)CCOCC2,inactive,
Oc1ccc(C2(c3ccc(O)cc3)c3ccccc3-c3ccccc32)cc1,,8.68 µM (active) and 6.35 µM (active)
CC(C)CCCCCCCOC(=O)c1ccccc1C(=O)OCCCCCCCC(C)C,inactive,
CCCOC(=O)c1ccccc1C(=O)OCCC,inactive,
O=[N+]([O-])O,inactive,
Nc1ccc(-c2ccc(N)c(N)c2)cc1N,,15.8 µM (active)
CNC(=O)Oc1cc(C)c(SC)c(C)c1,inactive,
COC(C)(C)CCC[C@H](C)C/C=C/C(C)=C/C(=O)OC(C)C,,24.1 µM (active)
O=S(=O)(c1ccccc1)c1ccccc1,inactive,

Compound,outcome,AC50
O=C(O)CCCc1ccc(N(CCCl)CCCl)cc1,inactive,12.3 µM (active)
CCC(C)c1cc([N+](=O)[O-])cc([N+](=O)[O-])c1OC(=O)C=C(C)C (centres undefined),,22.8 µM (active)
CC(C)(c1cc(Cl)c(O)c(Cl)c1)c1cc(Cl)c(O)c(Cl)c1,,9.44 µM (active)
c1ccc(Nc2ccc3ccccc3c2)cc1,,24.2 µM (active)
Oc1cc(Cl)ccc1Cl,inactive,
CC(C)CCCCCCCOP(=O)(Oc1ccccc1)Oc1ccccc1,,11.3 µM (active)
CC1(C)[C@H](C(=O)O[C@H](C#N)c2cccc(Oc3ccccc3)c2)[C@@H]1C=C(Br)Br,inactive,
[Cd+2].[Cl-].[Cl-],,33.8 µM (active) and 30.1 µM (active)
CC(=O)/C=C/c1ccccc1,inactive,
CC(C)(C)C(O)C(Oc1ccc(-c2ccccc2)cc1)n1cncn1 (centres undefined),,33 µM (active)
O=c1c2ccccc2c(=O)c2c1cc(Cl)c1[nH]c3c([nH]c12)c(Cl)cc1c(=O)c2ccccc2c(=O)c13,inactive,
CC(C)(C)C(=O)CCl,inactive,
Clc1ccc(-c2ccccc2)cc1,inactive,
COc1ccc(CO)cc1,inactive,
O=C1C(Cl)=C(Cl)C(=O)C(Cl)=C1Cl,,20.1 µM (active)
O=C(CCl)c1ccccc1,,28.4 µM (active)
O=[N+]([O-])c1ccc(Cl)cc1,inactive,
O=P1(NCCCl)OCCCN1CCCl (centres undefined),inactive,
CCCC[N+](CCCC)(CCCC)CCCC,inactive,
